CYP2C19 activ: human CYP2C19 activators, primary screen, biochemical, luminescence; Cytochrome P450 2C19 (Homo sapiens), P33261; recombinant CYP2C19, luciferin-H EGE luminescence; active compounds read high; 0 = fully inhibited enzyme, 1 = untreated enzyme; activation factor at 5 µM; 96,000 tested, under 10 active; AID 1025, 2008;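 active means activation factor of at least 2 at 5 µM in the primary screen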
Cav32 inh: Cav3.2 calcium influx blockers – cell-based, Fluo-4 calcium fluorescence, FDSS, MLSMR library, primary screen; Voltage-dependent T-type calcium channel subunit alpha-1H (Homo sapiens), O95180; Cav3.2-expressing cells; active compounds read low; B-score at 10 µM; hit rate 4% among 100,000; AID 449739, 2010;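 active means single-dose well whose peak fluorescence ratio is a statistical outlier from its plate by either plate-standardised score or position-corrected B-score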
CYP2C19 inh: blockers of cytochrome P450 2C19 activity – biochemical, luminescence, ADME assay, primary screen | CYP2C19 Supersomes, luciferin-H EGE luminescence, 30 min | inhibition, % at 5 µM | hit rate 21% among 96,000 | AID 778, 2007;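 active means CYP2C19 inhibition above a set limit at 5 µM in the primary screen, cut at about 50% in these data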
CYP2C9 inhib: blockers of cytochrome P450 2C9 activity – biochemical, luminescence, ADME assay, primary screen. P11712. AID 777, 2007. CYP2C9 Supersomes, luciferin-H conversion. inhibition, % at 5 µM. hit rate 20% among 96,000;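 active means blocking of liver enzyme CYP2C9 beyond about 50% at 5 µM, limit read from the data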
Target sequence (P11712 whole entry, looked up): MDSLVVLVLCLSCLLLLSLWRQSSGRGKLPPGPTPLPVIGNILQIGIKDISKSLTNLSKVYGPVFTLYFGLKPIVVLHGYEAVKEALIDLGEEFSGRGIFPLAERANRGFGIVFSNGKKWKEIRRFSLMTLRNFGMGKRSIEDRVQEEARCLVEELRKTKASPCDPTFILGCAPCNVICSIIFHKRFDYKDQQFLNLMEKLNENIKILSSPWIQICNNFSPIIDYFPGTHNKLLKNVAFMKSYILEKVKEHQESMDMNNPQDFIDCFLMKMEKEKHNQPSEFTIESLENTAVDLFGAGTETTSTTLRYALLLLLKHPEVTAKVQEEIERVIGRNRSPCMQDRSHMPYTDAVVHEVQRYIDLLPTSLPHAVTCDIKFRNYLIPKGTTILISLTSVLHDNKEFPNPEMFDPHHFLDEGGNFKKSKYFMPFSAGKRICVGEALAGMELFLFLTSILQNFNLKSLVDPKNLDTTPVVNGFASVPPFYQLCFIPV
CYP2C9 activ: human CYP2C9 activators, primary screen, biochemical, luminescence; Cytochrome P450 2C9 (Homo sapiens), P11712; recombinant CYP2C9, luciferin-H conversion; active compounds read high; factor 1 = untreated enzyme, 0 = blocked; activation factor at 5 µM; hit rate 1.4% among 96,000;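 active means activation factor of 2 or more for CYP2C9 at a 5 µM dose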
Of the large screens only hits and unclear results are named; the others gave an inactive call. This is a sample that favours compounds with a hit; in the whole collection about 27% have one here.

COC(=O)c1nn(-c2ccccc2)c(Cl)c1/C=N/OCc1ccc(Cl)cc1Cl	CYP2C9 inhib 67
Cc1ccc(NC(=O)CN2C(=O)C3CCCCN3C(=O)c3ccccc32)cc1 (stereo not drawn)	none
CC1CCc2nc(NC(=O)c3ccc(S(=O)(=O)N4CCCc5ccccc54)cc3)sc2C1 (stereo not drawn)	CYP2C9 inhib 54
O=C(NCc1cccs1)C1CCN(S(=O)(=O)c2cccc3nsnc23)CC1	CYP2C9 activ 2.5
Clc1ccc(Cn2ncc3c(N4CCOCC4)ncnc32)cc1	CYP2C19 inh 67 (no result: Cav32 inh)
Cc1ccccc1N1CCN(Cc2c[nH]c3ccccc23)CC1	CYP2C19 inh 56
COCCCn1c(SCc2nc3ccccc3c(=O)[nH]2)nc2ccccc2c1=O	CYP2C9 inhib 67
Cc1ccc(CCNC(=O)C2CC(c3ccccc3C(F)(F)F)=NO2)cc1 (stereo not drawn)	none (no result: CYP2C19 activ, CYP2C19 inh, CYP2C9 inhib, CYP2C9 activ)
CCCC(C(=O)c1ccccc1)n1cncn1 (stereo not drawn)	none
COc1ccnc(Nc2ccc(C)c(C)c2)c1C#N	none
Cc1ccc(N(CC(=O)Nc2ccccc2C(=O)N2CCOCC2)S(C)(=O)=O)cc1	none (no result: CYP2C19 activ, CYP2C19 inh, CYP2C9 inhib, CYP2C9 activ)
CN(CC(=O)NCc1ccccc1)S(=O)(=O)c1cnc[nH]1	CYP2C19 inh 99.5, CYP2C9 inhib 79.8 (no result: Cav32 inh)
O=C(Nc1ccc2oc(-c3ccccc3F)nc2c1)c1ccc2c(c1)OCCO2	CYP2C9 inhib 51
Cc1nn(CC(=O)Nc2cccnc2N2CCOCC2)c(=O)c2ccccc12	none (no result: Cav32 inh)
CC(C)C(=O)N/N=C/c1ccc(OCc2ccccc2)cc1	none (no result: Cav32 inh)
COC(=O)c1cccc(NC(=O)Cn2nnc3ccccc32)c1	CYP2C19 inh 64.2, CYP2C9 inhib 96.2
CCCCOC1(c2ccccc2)NC(=S)NN=C1c1ccccc1 (stereo not drawn)	CYP2C19 inh 78.8, CYP2C9 inhib 94.7
O=C(Nc1ccccc1C(F)(F)F)c1cc(S(=O)(=O)N2CCOCC2)ccc1F	none (no result: CYP2C19 activ, CYP2C19 inh, CYP2C9 inhib, CYP2C9 activ)
CCOc1ccccc1N1CCN(C(=O)C2c3ccccc3Oc3ccccc32)CC1	CYP2C19 inh 78, CYP2C9 inhib 85
CC1CCCC(NC(=O)Nc2cccs2)C1C (stereo not drawn)	none
Cc1cc(C(=O)NCc2ccco2)no1	none
CC1Cc2ccccc2N1C(=O)CSc1nc2ccccc2n1CC(=O)N1CCOCC1 (stereo not drawn)	none
Cc1nc2cc(N3CCCCC3)c(NC(=O)c3ccncc3)cc2c(=O)n1Cc1ccccc1	CYP2C9 inhib 81
O=C(O)CSC12CC3CC(C1)CC(C(=O)O)(C3)C2	none
CCOC(=O)c1c(NC(=O)CC)sc(C(=O)N2CCCCC2)c1C	CYP2C19 inh 75, CYP2C9 inhib 57
FC(F)(F)C1=CC(c2ccccc2)=NCCN1	none
Cc1cc(C)cc(-n2c(SCC(=O)NCc3ccco3)nc3ccccc3c2=O)c1	none
O=C(Nc1ccccc1)Nc1ccccc1C(=O)NCc1ccccc1	CYP2C9 inhib 50
CCOC(=O)c1c(NC(=O)c2ccc(Cl)s2)sc(C)c1C	none
CCOC(=O)CC(=O)CSc1nc(C)cc(-c2cccnc2)c1C#N	CYP2C9 inhib 72.6
CCCNS(=O)(=O)c1ccc(OCC(=O)NCc2ccc3c(c2)OCO3)cc1	CYP2C19 inh 54, CYP2C9 inhib 62
Cc1occc1-c1nnc(SCC(=O)NC(=O)NC(C)C)n1N	none
CCSc1nc2c(c(=O)[nH]c(=O)n2C)n1Cc1ccc(Cl)cc1	none
COc1ccccc1NC(C)=O	none
COc1ccc(Cn2c(C)ccc2C)cc1	none
O=C(CCOc1ccccc1)OCC(=O)c1cc2ccccc2o1	CYP2C19 inh 70.3, CYP2C9 inhib 64.9
CCOc1ccc(S(=O)(=O)Nc2cccc(N(C)S(C)(=O)=O)c2)cc1	CYP2C19 inh 93
Cc1ccc2c(c1)COc1c3ccc(C(=O)NC(C)C)cc3nn1-2	none (no result: CYP2C19 activ, CYP2C19 inh, CYP2C9 inhib, CYP2C9 activ)
COc1ccc(N(C(=O)c2ccco2)C(C(=O)NC2CCCC2)c2ccc(N(C)C)cc2)cc1 (stereo not drawn)	Cav32 inh -3.5
COc1ccccc1NS(=O)(=O)c1ccc2oc(SC3CCOC3=O)nc2c1 (stereo not drawn)	CYP2C19 inh 53
Cc1noc(/C=C/N(C)C)c1S(=O)(=O)N1CCc2ccccc21	CYP2C19 inh 66.6
O=C(c1ccc(Cl)c(Cl)c1)N1CCC(=O)N(C(COCc2ccccc2)Cc2ccccc2)CC1 (stereo not drawn)	Cav32 inh -5 (no result: CYP2C19 activ, CYP2C19 inh, CYP2C9 inhib, CYP2C9 activ)
COc1ccc(C2C(C(=O)NCCN3CCOCC3)c3ccccc3C(=O)N2C2CCCCC2)cc1 (stereo not drawn)	none (no result: CYP2C19 activ, CYP2C19 inh, CYP2C9 inhib, CYP2C9 activ)
Cc1ccc(S(=O)(=O)Oc2ccc(C(c3c(C)[nH][nH]c3=O)c3c(C)[nH][nH]c3=O)cc2)cc1	none
O=C(C(Cc1ccccc1)n1cccc1)N1CCN(Cc2ccccc2)CC1 (stereo not drawn)	CYP2C9 inhib 62
CC1(c2nnc(-c3ccc(Cl)cc3)o2)CC(c2cccnc2)=NO1 (stereo not drawn)	none (no result: CYP2C19 activ, CYP2C19 inh, CYP2C9 inhib, CYP2C9 activ)
CCOC(=O)C(/C=N/c1cc(C)nn1-c1ccccc1)=C(\C)O	CYP2C19 inh 59, CYP2C9 inhib 70
COC(=O)[C@@H]1C[C@@]2(O)[C@@H](O)[C@@H](O)[C@@H](O)C[C@H]2N1Cc1ccc(Cl)cc1	none (no result: CYP2C19 activ, CYP2C19 inh, CYP2C9 inhib, CYP2C9 activ)
COc1ccc(NC(=O)COC(=O)c2c3c(nc4ccccc24)CCCC3)cc1	none
COc1cccc2cc(C(=O)N3CCN(C(=O)c4ccco4)CC3)c(=O)oc12	none
COc1cc2ccccc2c2c1CCCC2=O	CYP2C19 inh 58.6
Cc1cc(C)nc(NN2C(=O)/C(=C/c3ccc(O)cc3)SC2=S)n1	CYP2C9 activ 3.2
COC(=O)c1cc2ccsc2n1CC(=O)Nc1cc(C)cc(C)c1	CYP2C9 inhib 66.4
Cc1cc(C)nc(SCC(=O)N2CCC(C(N)=O)CC2)n1	none
CCOC(=O)C1CCN(c2c(NCc3ccc(C(=O)NC(C)CC)cc3)c(=O)c2=O)CC1 (stereo not drawn)	CYP2C9 inhib 59 (no result: Cav32 inh)
CCCCCn1c(N)c(-c2nc3ccccc3s2)c2c([N+](=O)[O-])nn(CC)c(=O)c21	CYP2C9 inhib 72
O=C(CSc1ncn[nH]1)Nc1ccccc1Sc1ccccc1	CYP2C19 inh 87
Cc1cccc(OC(=O)c2cn(C)nc2C(F)(F)F)c1C	none
CCOC(=O)N1CCN(C(=O)CSCC(=O)Nc2nc(-c3ccc(C)cc3)cs2)CC1	none
CCOn1c(=O)c(C)[n+]([O-])c2ccccc21	none (no result: CYP2C19 activ, CYP2C19 inh, CYP2C9 inhib, CYP2C9 activ)
Cc1ccc(Nc2nc(N)nc(CN3CCc4ccccc4C3)n2)cc1	CYP2C19 inh 55.0, CYP2C9 inhib 51.7
Cc1cc(NC(=O)c2ccc3c(c2)C(=O)N(Cc2cccnc2)C3=O)no1	none (no result: Cav32 inh)
COc1ccc(OC)c(C2C(C(=O)N(C)C)=C(C)Nc3nc4ccccc4n32)c1 (stereo not drawn)	none
Cn1c(=O)c2c(SCc3cccnc3)nc(CC(C)(C)C)nc2n(C)c1=O	CYP2C19 inh 89.6, CYP2C9 inhib 97.8
O=C(Nc1ccc(CN2CCCCC2)cc1)c1ccc2c(c1)OCO2	none
COc1ccc(S(=O)(=O)Nc2cc(C)ccc2OC)cc1C	Cav32 inh -7.7, CYP2C19 inh 100, CYP2C9 inhib 80
Cc1cc(C(=O)N2CCc3ccccc32)c2ccccc2n1	CYP2C19 inh 65

Compound activity: PubChem, several laboratories
